Assay outcomes from PubChem BioAssay.
ALR H2O2 inh – blocks human ALR sulfhydryl oxidase activity; purified ALR, DTT oxidation, H2O2 HRP-luminol luminescence; inhibition, % (no concentration beside the values); 290,000 tested, 3.8% active; AID 485317;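 active = mean replicate inhibition above about 79%, with every replicate also reaching it, limit read from the data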
Target sequence (P55789 whole entry, looked up): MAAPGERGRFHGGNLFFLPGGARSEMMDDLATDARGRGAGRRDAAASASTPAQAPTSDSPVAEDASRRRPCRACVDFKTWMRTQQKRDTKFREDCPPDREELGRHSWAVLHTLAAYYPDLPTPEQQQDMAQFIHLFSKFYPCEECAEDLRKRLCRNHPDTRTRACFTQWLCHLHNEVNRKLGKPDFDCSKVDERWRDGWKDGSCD
HDAC3 inhib – human HDAC3 inhibition. 320,000 tested, 0.15% active. O15379. recombinant HDAC3, fluorogenic peptide/trypsin coupled, fluorescence. inhibition, % at 8.3 µM; in the data active = inhibition above about 26%, passing the limit was not always enough
GRK2 aptamer HTS – inhibitors of human GRK2 displacing RNA aptamer; bead flow cytometry, FAM-aptamer displacement from GRK2; 330,000 tested, 0.59% active; P25098; inhibition of aptamer binding, % at 10 µM;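 active = inhibition of aptamer binding above 40%, roughly 3 SD of noise, on plates passing a quality check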;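 also: median bead fluorescence of bound FAM aptamer so fluorescent compounds give negative values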
Rtt109 Vps75 – inhibitors of Candida albicans Rtt109/Vps75 histone acetyltransferase. Q5AAJ8. 330,000 tested, 0.16% active. inhibition, % at 34.9 µM. purified Rtt109/Vps75, ThioGlo CoA-SH fluorescence, 4 h. AID 540336;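 active = inhibition of at least 50% in every replicate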
Target sequence (Q5AAJ8 whole entry, looked up): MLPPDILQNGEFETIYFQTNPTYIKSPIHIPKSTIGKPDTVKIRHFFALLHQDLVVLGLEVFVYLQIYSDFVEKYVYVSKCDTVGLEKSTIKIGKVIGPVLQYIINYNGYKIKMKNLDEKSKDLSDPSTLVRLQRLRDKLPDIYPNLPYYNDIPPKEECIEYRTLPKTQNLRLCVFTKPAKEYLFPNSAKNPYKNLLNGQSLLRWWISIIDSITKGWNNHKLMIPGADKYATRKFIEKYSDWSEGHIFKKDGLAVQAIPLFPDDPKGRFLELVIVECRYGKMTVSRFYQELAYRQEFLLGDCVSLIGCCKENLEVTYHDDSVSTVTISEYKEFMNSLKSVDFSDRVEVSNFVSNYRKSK
Efflux pump mplx – inhibitors of Candida antifungal efflux pumps expressed in yeast. 330,000 tested, 0.44% active. AID 485275. inhibition, % at 10 µM. S. cerevisiae Candida pump triplex, Nile Red efflux;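 active = plate passing quality check with inhibition over a set limit, or well fluorescence over plate mean plus 4 SD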;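 also: Nile Red retained in pooled yeast measured as flow cytometry median fluorescence; 0% = buffer negative control and 100% = Enniatin B positive control; higher means more Nile Red kept so more efflux inhibition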
Rce1 inhib – blocks yeast Ras-converting enzyme. Q03530. yeast membranes, quenched prenylated peptide cleavage fluorescence. calls only. 290,000 tested, 0.27% active. AID 2563;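 active = fall in fluorescence gain of 50% or more versus controls, with final raw signal at or below 3038400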;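 also: plate controls were neutral control wells for no effect and wells lacking membranes for full effect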
An asterisk follows results filed as active; i = inactive; ? = inconclusive; / = not tested or not shown; + = active, no number. The list is not random: actives were taken first. Their share in the collection is about 4.5%.

SMILES	ALR H2O2 inh	HDAC3 inhib	GRK2 aptamer HTS	Rtt109 Vps75	Efflux pump mplx	Rce1 inhib
COC(=O)CSc1nc2ccc(N)cc2s1	98.7*	3.9	3.0	-1.8	-0.1	i
Cc1onc(NC(=O)c2ccc(Cl)cc2Cl)c1Br	-3.6	0.3	3.0	-4.5	0.1	/
COc1ccc(C(=O)N/N=C/c2sc3ccccc3c2O)cc1	81.1*	10.0	0.0	30.3	-0.1	i
COc1cc(/C=N/N2CCN(Cc3ccc(Cl)cc3)CC2)cc(Br)c1O	90.8*	8.7	/	-7.5	0.1	i
Cc1ccc(-c2nc(CS(=O)(=O)CC(=O)NCCN3CCOCC3)c(C)o2)cc1	-3.1	-0.4	0.0	0.5	0.0	i
Cc1nnc(N2C(=O)C(O)=C(C(=O)c3ccco3)C2c2ccc(C(C)C)cc2)s1 (stereo not drawn)	96.7*	11.5	0.0	-0.8	0.2	i
COc1ccc(NC(=S)c2ccc(N(C)C)cc2)cc1	6.1	-1.6	0.0	-11.6	-0.1	i
CCCCc1ccc(NC(=O)CSc2nc(=O)n(CCN3CCOCC3)c3c2CCC3)cc1	99.0*	5.2	0.0	-17.8	0.8	i
CC(C(=O)O)n1cc(Cl)cn1 (stereo not drawn)	-4.0	-6.3	4.0	20.3	1.1	i
O=C(O)c1cccc(-n2cccc2/C=C2\SC(=O)N(Cc3ccccc3F)C2=O)c1	19.5	1.4	45.0*	3.7	-0.2	i
CC(C)c1ccc(NC(=O)CSc2nc(=O)n(CCN3CCOCC3)c3c2CCC3)cc1	99.0*	1.8	0.0	-5.8	0.3	i
CCc1noc(C)c1C(=O)NNC(=O)COc1ccc(Br)cc1	-2.1	2.0	1.0	-2.8	-0.1	i
CCC(C)(C)n1nnnc1C(c1ccccn1)N1CCOCC1 (stereo not drawn)	0.6	?	2.0	1.9	-0.2	i
COc1ccc(-n2c(C)cc(C(=O)CCl)c2C)cc1	37.6	2.4	0.0	10.4	-0.1	i
COc1ccc(S(=O)(=O)N2CCOCC2)cc1NS(=O)(=O)c1ccc(F)c(F)c1	0.7	2.3	0.0	-9.7	-0.4	/
COc1ccc(OC)c(/C=C/C(=O)NCCc2nc3ccccc3[nH]2)c1	-8.1	/	0.0	0.5	0.0	/
COc1ccc(NC(=O)CSCC(=O)N2CCCc3ccccc32)cc1	89.9*	-0.3	1.0	5.3	0.0	i
COc1cc(/C=N/Nc2ccc(C(F)(F)F)cn2)ccc1O	99.5*	12.5	0.0	0.0	0.1	i
O=C(CN1C(=O)CCC1=O)Nc1nc(-c2nc3ccccc3s2)cs1	94.9*	11.2	3.0	14.5	-0.2	i
COc1ccc(N2CCN(Cc3nc4c(c(=O)n(C)c(=O)n4C)n3Cc3cccc(C)c3)CC2)cc1	57.2	-1.7	0.0	11.8	0.1	i
CSCCC(NC(=O)COc1ccccc1)C(=O)N(C)Cc1cccc(F)c1 (stereo not drawn)	-1.4	0.2	0.0	-9.9	0.0	/
O=C(O)c1ccc(-c2ccc(O)c(F)c2)cc1	98.0*	/	0.0	4.8	0.0	+
O=C(C[n+]1ccc(/C=N/O)cc1)N(Cc1ccccc1)Cc1ccccc1	2.0	-4.4	0.0	0.5	0.1	i
COc1cc(/C=C(\NC(=O)c2ccccc2)C(=O)N2CC3CC(C2)c2cccc(=O)n2C3)cc(OC)c1OC (stereo not drawn)	-1.3	4.1	1.0	-0.2	0.0	i
O=C(NCc1ccc(Cl)cc1)C1CCN(S(=O)(=O)c2ccc(F)cc2)CC1	-15.7	3.4	0.0	5.1	0.0	i
SMILES	ALR H2O2 inh	HDAC3 inhib	GRK2 aptamer HTS	Rtt109 Vps75	Efflux pump mplx	Rce1 inhib
CN(C)c1ccc(/C=C/c2ccc3c4ccccc4ccc3[n+]2-c2ccccc2)cc1	/	/	/	64.3*	/	/
CN(c1cccc(Cl)c1)S(=O)(=O)c1cccc(C(=O)NC2=NCCS2)c1	98.2*	6.5	0.0	7.4	-0.1	i
CCOC(=O)c1cnc2ccc(OC)cc2c1Nc1ccc(N2CCN(C)CC2)cc1	99.3*	3.7	0.0	8.9	0.2	i
CN(C(=O)C(Cl)Cl)C1CC2C=CC1C2 (stereo not drawn)	-3.2	2.6	0.0	-4.6	0.0	i
Cc1ccc(C(=O)Nc2ccccc2N2CCCC2)cc1	98.5*	-3.5	1.0	-0.3	-0.1	i
O=C(/C=C/c1cccs1)N1CCN(c2ccc(O)cc2)CC1	99.1*	0.3	0.0	13.3	0.1	i
COc1ccccc1-c1nc(SCC(=O)N2CCOCC2)n[nH]1	1.0	5.2	0.0	4.2	0.1	i
COc1ccc(CCC(=O)Nc2cccc(S(=O)(=O)N3CCCC3)c2)cc1OC	/	/	0.0	-2.9	0.1	/
COc1ccc(C(=O)N/C(=C\c2ccc(SC)cc2)C(=O)NCCCn2ccnc2)cc1OC	-2.4	7.7	0.0	8.3	-0.2	/
CC1CCN(CCOCCOc2ccccc2-c2ccccc2)CC1	-7.6	-3.0	1.0	19.0	0.4	i
O=C1c2cc(O)c(O)cc2S(=O)(=O)C1c1ccccc1 (stereo not drawn)	99.0*	1.6	0.0	-6.6	0.2	i
CCSCc1nnc(SCC(=O)Nc2nc3ccccc3s2)n1C	-0.9	3.7	0.0	-2.5	0.0	i
COc1ccc([C@H]2CC(=O)C=C(/C=C/c3ccccc3)C2)cc1OC	-2.5	1.7	3.0	8.4	-0.1	/
Cc1ccc(S(=O)(=O)Cc2cn3cccnc3n2)cc1	/	/	/	-7.1	/	+
Cc1ccc(N(CC2=NCCN2)c2cccc(O)c2)cc1	98.3*	-0.5	2.0	-1.1	0.0	i
CN(CC(=O)Nc1ccccc1Cl)C(=O)COC(=O)C1CCN(c2ccc(C(F)(F)F)cn2)CC1	5.1	-1.4	0.0	11.6	0.0	i
CC(C)NC(=O)N1c2ccccc2Sc2ccccc21	73.0	-6.1	20.0	-10.9	-0.2	i
COc1ccc(-n2nnnc2CNC(=O)C(=O)c2c(C)[nH]c3ccccc23)cc1	-12.4	-5.0	1.0	7.2	0.1	i
CC[N+]1(C)CCC(O)(c2ccc(OC)cc2)C(C(=O)c2ccc(OC)cc2)C1 (stereo not drawn)	/	/	/	0.7	/	/
COC(=O)CN1C(=O)C(O)(CC(=O)c2ccc(Br)cc2)c2ccccc21 (stereo not drawn)	96.5*	-1.3	1.0	-4.3	0.0	i
S=c1[nH]c2ccccc2n2c(=S)[nH]nc12	98.7*	7.3	5.0	4.0	0.1	i
c1ccc2c(SCc3cn4ccccc4n3)nncc2c1	98.8*	4.7	0.0	11.2	0.0	i
CCOC(=O)C1=C(C(=O)OCC)N(Cc2ccccc2)CCC1=O	/	/	/	7.0	/	/
